Shown are actives, neighbours in structure and some others; about 3.5% of the full set was active somewhere.
TEAD-YAP inh: TEAD-YAP interaction inhibition, primary screen, TEAD-YAP interaction inhibitor project, luminescence, HEK-TIYL cells. inhibition, % at 9.12 µM. actives 1.4% (n = 640,000). AID 1259422, 2018. TEAD-Gal4/YAP UAS-luciferase luminescence; in the data active = inhibition above about 32%;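 also: 0% = median of test compound wells and 100% = reference inhibitor wells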
GPR151 activ: activators of human GPR151, primary screen, cell-based, PathHunter beta-arrestin, luminescence; G-protein coupled receptor 151 (Homo sapiens), Q8TDV0; AID 1508602, 2020; actives 1% (n = 650,000); activation, % at 11.2 µM; PathHunter beta-arrestin GPR151 cells; in the data active = activation above about 4.9%;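 also: 0% = median of compound wells and 100% = cells with positive control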
Target sequence (Q8TDV0 whole entry, looked up): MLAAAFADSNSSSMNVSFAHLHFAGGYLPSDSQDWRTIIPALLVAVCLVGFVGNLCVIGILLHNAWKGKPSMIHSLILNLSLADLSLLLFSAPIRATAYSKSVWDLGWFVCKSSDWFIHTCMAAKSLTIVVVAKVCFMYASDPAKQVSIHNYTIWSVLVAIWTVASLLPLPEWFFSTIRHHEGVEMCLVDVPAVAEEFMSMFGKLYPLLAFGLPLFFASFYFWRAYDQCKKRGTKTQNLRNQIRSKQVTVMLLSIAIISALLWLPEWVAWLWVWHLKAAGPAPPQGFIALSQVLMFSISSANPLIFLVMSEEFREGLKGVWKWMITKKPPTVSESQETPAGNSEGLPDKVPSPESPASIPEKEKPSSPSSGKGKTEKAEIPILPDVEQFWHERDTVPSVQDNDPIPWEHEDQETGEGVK
FBW7 activator: FBW7 E3 ligase activators, primary screen, biochemical, AlphaScreen, human; AID 1259310, 2017; normalized activity (activation), % at 26.1 µM; actives 0.13% (n = 650,000); AlphaScreen FBW7–phospho-cyclin E peptide binding, activator screen; in the data active = normalized activity above about 1.9%;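 also: purified mutant Fbw7 with reduced substrate affinity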
MITF primary: MITF inhibitors, primary screen, biochemical, AlphaScreen, human; Microphthalmia-associated transcription factor (Homo sapiens), O75030; AlphaScreen MITF homodimerization, bead proximity signal; inhibition, % at 2.6 µM; actives 0.91% (n = 650,000); AID 1259374, 2018; in the data active = inhibition above about 50%;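 also: 0% = vehicle wells with protein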
GPR151 confirm: GPR151 activators, triplicate retest, confirmation, cell-based, PathHunter beta-arrestin, luminescence. shares compounds with GPR151 activ. GPR151 PathHunter beta-arrestin cells, 90 min; % of EA-reagent control over plate median. activation, % at 11.2 µM. 6,700 tested, under 10 active;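 active = mean percent activation across replicates above the confirmation screen cutoff of 4.91%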
GPR119 ag: GPR119 activators in beta-arrestin cells, counter-screen for GPR151 activator project, cell-based, PathHunter beta-arrestin, luminescence, triplicate | activation, % at 11.2 µM | 90 min; 0 = compound-well median, 100 = enzyme-acceptor control | actives 0.3% (n = 6,700) | shares compounds with GPR151 activ;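 active = mean percent activation in the counterscreen above 29.09%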;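 also: counterscreen on off-target GPR119 to flag nonselective hits from the GPR151 activator screen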
* hit, by the source's call; x = not tested or not shown; ! = not active in a repeat.

SMILES	TEAD-YAP inh	GPR151 activ	FBW7 activator	MITF primary	GPR151 confirm	GPR119 ag
CCCCC[C@H](O)/C=C/[C@H]1C=CC(=O)[C@@H]1CCCCCCC(=O)OCC	x	4.9*	x	-0.2	0.9	2.7
CCN(CC)c1cc(Nc2ccc(NC(C)=O)cc2)c([N+](=O)[O-])c2nonc12	6.9	1.7	0.1	6.4	x	x
CN(CC(=O)c1ccc2cc[nH]c2c1)Cc1ccccc1	-19.7	5.3*	0.7	14.2	0.0	-6.8
O=C(CO)N/N=C/c1c(O)ccc2ccccc12	10.7	-1.0	-0.6	28.6	x	x
COc1cccc(C(Nc2cc(C)ccn2)c2ccc3cccnc3c2O)c1 (configuration not stated)	80.4*	5.1*	-0.2	31.6	-0.3	-0.4
COc1cccc(CN2CCN(C3CCCC3)C(CCO)C2)c1OC (configuration not stated)	10.9	0.7	-0.1	5.0	x	x
CNS(=O)(=O)c1ccccc1Nc1cc(NC(=O)Cc2ccc(OC)cc2)ncc1C(F)(F)F	93.0*	11.1*	-0.2	-8.6	-0.8	-3.4
CCC(C)NC(=O)c1cc(=O)[nH]c2ccc(Br)cc12 (configuration not stated)	7.7	8.8*	0.2	3.0	2.7	32.5*
COc1ccccc1C1N(c2cc(Cl)ccc2OC)C(=O)C2CCCN21 (configuration not stated)	1.3	6.8*	0.0	3.9	-0.6	-7.6
Cc1ccncc1-c1ncn(-c2ccc(Nc3nccc(-c4cc(F)cc(N5CCOCC5)c4)n3)cc2)n1	8.2	-0.6	0.0	-1.8	x	x
Cc1nc(N2CCCN(C)CC2)c2c(-c3cccs3)csc2n1	3.8	-1.1	0.6	32.9	x	x
Cc1ccc(-n2c(SCc3cccc([N+](=O)[O-])c3)nc3[nH]ncc3c2=O)cc1Cl	15.6	4.9*	0.0	-4.4	0.0	-3.3
CCCCOc1ccccc1C1Nc2ccccc2-c2nnc(SCCCC)nc2O1 (configuration not stated)	-4.3	0.2	-0.4	-4.8	x	x
CC1(C)Cc2c(sc3nc(-c4cc5ccccc5o4)n(N)c(=O)c23)CO1	-11.6	6.4*	-0.2	2.2	0.5	-1.9
CC[C@@H](C(=O)[C@@H](C)[C@@H](O)[C@H](C)[C@@H]1O[C@@H]([C@@H](CC)C(=O)O)CC[C@@H]1C)[C@H]1O[C@]2(C=C[C@@H](O)[C@]3(CC[C@@](C)([C@H]4CC[C@](O)(CC)[C@H](C)O4)O3)O2)[C@H](C)C[C@@H]1C	77.7*!	10.7*!	-0.1	-4.0	-0.3	6.0
O=C(N/N=C\c1ccccc1F)c1cncc(Br)c1	-5.0	-1.0	0.0	-1.2	x	x
Cc1ccc(C(=O)Nc2ccc(NC(=O)c3ccccc3N)cc2)cc1	-8.0	5.3*	1.2	-0.9	1.4	12.2
CCOC(=O)CN1C(=O)SC(Nc2ccccc2)C1=O (configuration not stated)	2.8	7.8*	-0.2	3.0	0.3	8.1
COc1ccc(C2=CC(c3ccc(F)cc3)n3ncnc3N2)cc1 (configuration not stated)	-14.0	-1.9	-0.1	-1.1	x	x
CCN(CC)c1ccc(NC(=O)/C=C\C(=O)O)cc1	11.4	16.0*	-0.1	34.0	-0.7	-7.3
CCCOC(=O)c1ccc(NC(=O)c2ccc(Cl)c(Cl)c2)cc1	-4.1	1.1	-0.1	4.2	x	x
COC(=O)c1sccc1NC(=O)c1cccc2c1SCCC2=O	9.7	-0.8	-0.1	6.1	x	x
COc1ccc(NC(=O)C2CC(=O)NC(Nc3ccc(C)cc3C)=N2)cc1 (configuration not stated)	7.4	12.0*	0.0	6.9	0.6	-12.8
CCCCOc1ccc(CSc2nncn2N)cc1[N+](=O)[O-]	-39.4	5.1*	0.0	9.4	-1.0	-10.5
COc1cccc(C(=O)Nc2ccc(S(=O)(=O)NCCc3ccccc3)cc2)c1	21.5	0.2	0.5	9.1	x	x
SMILES	TEAD-YAP inh	GPR151 activ	FBW7 activator	MITF primary	GPR151 confirm	GPR119 ag
CN1CCN(C(=O)c2ccc(-c3nc(NCc4cccc(C(F)(F)F)c4)c4ncn(C5CCCCC5)c4n3)cc2)CC1	6.3	5.0*	0.0	-0.6	0.0	-21.3
CCN(CC)c1cc(NCCO)c([N+](=O)[O-])c2nonc12	5.5	5.9*	0.1	15.7	-0.8	-11.6
COc1ccc(C(=O)Nc2ccnn2C2CCN(C(=O)C3CCOC3)CC2)cc1 (configuration not stated)	-8.2	5.8*	0.0	4.9	0.5	-0.3
CCOc1ccc(CCNC(=O)c2cn(-c3ccc(OC)cc3)c(=O)c3ccccc23)cc1	10.8	7.0*	-0.1	-49.4	-0.2	-6.1
Cc1cc(OCCCNCCN)ccc1C(C)C	-2.1	-1.8	-0.1	-2.4	x	x
CN(c1ccccc1)S(=O)(=O)c1ccc(C(=O)OC2CCOC2=O)cc1 (configuration not stated)	-5.2	10.9*	-0.1	3.1	-0.3	-2.7
O=c1nc2s/c(=C\c3ccc(-c4ccccc4F)o3)c(=O)n2c2sc3c(c12)CCCC3	2.5	-1.4	0.6	16.7	x	x
COCCNC(=O)c1ccc2c(=O)n(Cc3ccc(Cl)cc3)c(SCc3cc(C(C)=O)ccc3OC)nc2c1	6.7	-0.3	0.3	11.4	x	x
OCCN1CCN(C2CCN(Cc3cccc4ccccc34)CC2)CC1	3.6	7.6*	-0.2	9.3	0.7	9.8
COC(=O)CSC1=C(C#N)C(c2ccccc2C)CC(=O)N1 (configuration not stated)	6.7	-1.1	0.2	-8.8	x	x
COc1ccc(C(=O)C2CCCN(Cc3ccc(N4CCNC4=O)cc3)C2)cc1OC (configuration not stated)	-4.1	0.3	0.0	14.8	x	x
CCOC(=O)c1cc(C(=O)NNC(=O)/C=C/C(=O)O)c(C)nc1C	-2.3	5.3*	-0.1	5.6	0.5	-5.2
COc1ccc(Cl)cc1N(CC(=O)Nc1cccc(C(C)=O)c1)S(C)(=O)=O	-0.2	5.8*	-0.1	7.0	0.6	-1.5
O=C(CN1C(=O)COc2cc(S(=O)(=O)N3CCCC3)ccc21)NC1CCCCCCC1	7.4	7.1*	0.1	0.5	-0.5	-8.6
CCOc1c(Cl)cc(CNCC(C)C)cc1OC	10.6	6.2*	0.4	1.4	-0.8	-13.8
OC1CCCN(Cn2nc3c(Cl)cc(Cl)cn3c2=S)C1 (configuration not stated)	-10.5	0.2	-0.1	-10.6	x	x
CC1(C)CC(=O)C2=C(C1)N(c1ccc(Cl)cc1)C(N)=C(C#N)C2c1ccc2c(c1)OCO2 (configuration not stated)	-6.1	13.6*	-0.1	-7.3	-0.4	-2.7
COc1ccc(CN2CCN(C/C=C/c3ccccc3)CC2)cc1	-3.1	-0.4	-0.1	46.8	x	x
CCOC(=O)Cc1ccc(N(Cc2ccc(Cl)cc2)S(=O)(=O)c2ccc(Br)cc2)cc1	6.7	-0.1	0.1	3.7	x	x
O=C(CCCN1C(=O)c2cccc3cccc(c23)C1=O)Nc1ccccc1Cl	-11.2	1.7	0.0	-0.2	x	x
O=C(CCN1C(=O)/C(=C/c2cccs2)SC1=S)N1CCCC1	21.4	-0.8	-0.3	20.8	x	x

Assay outcomes from PubChem BioAssay.
